Reference: PubChem BioAssay (NCATS)
Inconclusive results are not listed. A call without a number means that no potency is given here. The source made the active and inactive calls. Calls follow the shape of the dose curve; as a rule, active = well fitted curve in the direction sought with a large enough effect; inconclusive = small, poorly fitted or top-dose-only effect, or another doubt; inactive = no such curve, though single readings can be large; an effect the other way counts as inactive or inconclusive.

Columns and labels:
[1] = qHTS assay for measurement of the activity of small molecule inhibitors on Zika virus induced Caspase-3 activity in human iPSC derived neural progenitor cells (hNPCs) (AID 1224857); also: nearly all actives have a fitted effect of over 65% in size
How it was run: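 Percent inhibition of virus-induced caspase-3/7 luminescence (Caspase-Glo), scaled between uninfected cells and Zika-infected cells. hNPCs received compound 1 hr before ZIKV at 2 FFU/cell, with 6 hours infection at 37 C.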

[2] = qHTS assay for measurement of the activity of small molecule inhibitors on Zika virus induced Caspase-3 activity in human astrocytoma cells (AID 1224859)
How it was run: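 Luminescent caspase-3/7 read-out (30 min reagent, room temperature) in human SNB-19 cells infected 6 h with ZIKV (2 FFU/cell) after 1 h compound pre-incubation; Data were normalised to uninfected and infected wells.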

[3] = qHTS assay to identify small molecule inhibitors of chordoma cells - UCH-1 (AID 1259355); also: nearly all actives have a fitted effect of over 55% in size; also: potency is read from the fitted curve at half-maximal effect; series mostly up to about 46 µM
How it was run: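 A 48hr growth-inhibition format: each drug tested at 15 concentrations together with added auranofin, camptothecin, doxorubicin, rubitecan and topotecan, with cell viability quantified as CellTiter-Glo luminescence.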

[4] = qHTS assay to identify small molecule inhibitors of chordoma cells - UCH-2 (AID 1259356); also: potency is read from the fitted curve at half-maximal effect
[5] = P-glycoprotein substrates identified in KB-8-5-11 adenocarcinoma cell line, qHTS therapeutic library screen (AID 1346987); also: nearly all actives have a fitted effect of over 65% in size; also: potency is read from the fitted curve at half-maximal effect
How it was run: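 Luminescence from CellTiter-Glo, read 5 min after addition, quantified survival of KB-8-5-11 (P-gp-overexpressing) cells exposed to compounds for 72 h. AC50 was derived from concentration-response curves.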

[6] = P-glycoprotein substrates identified in KB-3-1 adenocarcinoma cell line, qHTS therapeutic library screen (AID 1346986); settings: KB-3-1 parental cells viability, CellTiter-Glo, 72 h; also: nearly all actives have a fitted effect of over 60% in size
How it was run: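 72 h cell-killing screen, 500 cells/well, CellTiter-Glo luminescence. Paired lines KB-3-1/KB-8-5-11; P-gp dependence checked by tariquidar co-treatment and HEK-293 MDR-19 versus empty-vector cells.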

SMILES | Potency [1] | outcome [2] | Potency [3] | Potency [4] | Potency [5] | outcome [6] | outcome [5]
C#C[C@]1(O)CC[C@H]2[C@@H]3CCc4cc(OC)ccc4[C@H]3CC[C@@]21C | inactive | inactive | inactive | inactive | – | – | –
COC(=O)C(c1ccccc1Cl)N1CCc2sccc2C1 (configuration not stated) | inactive | inactive | inactive | inactive | – | – | –
O=c1[nH]c(=O)n([C@H]2C[C@H](O)[C@@H](CO)O2)cc1F | inactive | inactive | inactive | inactive | – | – | –
C[C@]12CCC(=O)C=C1C=C[C@@H]1[C@@H]2CC[C@@]2(C)[C@H]1CC[C@@]21CCC(=O)O1 | inactive | inactive | inactive | inactive | – | – | –
CCN(CC)CCOC(=O)C(Cc1cccc2ccccc12)CC1CCCO1 (configuration not stated) | inactive | inactive | inactive | inactive | – | – | –
CN(C)CCOC(c1ccc(Cl)cc1)c1ccccn1 (configuration not stated) | inactive | inactive | inactive | inactive | – | – | –
O=C1[C@H](CC[C@H](O)c2ccc(F)cc2)[C@@H](c2ccc(O)cc2)N1c1ccc(F)cc1 | inactive | inactive | inactive | inactive | – | – | –
O=C(O)P(=O)(O)O | inactive | inactive | inactive | inactive | – | – | –
CCCCCCCCCCCCCC(=O)OC(C)C | inactive | inactive | inactive | inactive | – | – | –
CCCCNc1ccc(C(=O)OCCOCCOCCOCCOCCOCCOCCOCCOCCOC)cc1 | inactive | inactive | inactive | inactive | – | – | –
COc1ccc(C(=O)c2ccccc2O)c(O)c1 | inactive | inactive | inactive | inactive | – | – | –
CCCCCCCCCCCCCCC[C@H](O)[C@@H](N)CO | inactive | inactive | inactive | inactive | – | – | –
CN1CCc2cccc3c2[C@H]1Cc1ccc(O)c(O)c1-3 | inactive | inactive | inactive | inactive | – | – | –
N#C/C(=C1\SCC(c2ccccc2Cl)S1)n1ccnc1 (configuration not stated) | inactive | inactive | inactive | inactive | – | – | –
Cc1ccc2c(Br)cc(Br)c(O)c2n1 | inactive | inactive | inactive | inactive | – | – | –
CN(CCCN1c2ccccc2CCc2ccccc21)CC(=O)c1ccc(Cl)cc1 | inactive | inactive | inactive | inactive | – | – | –
CC(=O)O[C@]1(C(C)=O)CC[C@H]2[C@@H]3C=C(Cl)C4=CC(=O)CC[C@]4(C)[C@H]3CC[C@@]21C | inactive | inactive | inactive | inactive | – | – | –
CCN(CC)CCOc1ccc2c(c1)C(=O)c1cc(OCCN(CC)CC)ccc1-2 | inactive | inactive | inactive | inactive | – | – | –
Cl/C(=C\n1cncn1)c1ccc(Cl)cc1Cl | inactive | inactive | inactive | inactive | – | – | –
O[C@@H](c1cc(C(F)(F)F)nc2c(C(F)(F)F)cccc12)[C@H]1CCCCN1 | inactive | inactive | 35.5 µM (active) | inactive | – | – | –
CCN1CCCC(OC(=O)C(c2ccccc2)c2ccccc2)C1 (configuration not stated) | inactive | inactive | inactive | inactive | – | – | –
CCc1oc2ccccc2c1C(=O)c1cc(I)c(O)c(I)c1 | inactive | inactive | inactive | inactive | – | – | –
OC(C#CCN1CCCC1)(c1ccccc1)c1ccccc1 | inactive | inactive | inactive | inactive | – | – | –

SMILES | Potency [1] | outcome [2] | Potency [3] | Potency [4] | Potency [5] | outcome [6] | outcome [5]
CCCN(CCc1cccs1)[C@H]1CCc2c(O)cccc2C1 | inactive | inactive | inactive | inactive | – | – | –
Clc1cccc(C(c2ccc3nc[nH]c3c2)n2ccnc2)c1 (configuration not stated) | inactive | inactive | inactive | inactive | – | – | –
CC(C)n1c(/C=C/[C@@H](O)C[C@@H](O)CC(=O)O)c(-c2ccc(F)cc2)c2ccccc21 | inactive | inactive | inactive | inactive | – | – | –
CO[C@]12C[C@@H](COC(=O)c3cncc(Br)c3)CN(C)[C@@H]1Cc1cn(C)c3cccc2c13 | inactive | inactive | inactive | inactive | – | – | –
C#C[C@]1(O)CC[C@H]2[C@@H]3[C@H](C)CC4=C(CCC(=O)C4)[C@H]3CC[C@@]21C | inactive | inactive | inactive | inactive | – | – | –
CC(=O)O[C@]1(C(C)=O)CC[C@H]2[C@@H]3C=C(C)C4=CC(=O)CC[C@]4(C)[C@H]3CC[C@@]21C | inactive | inactive | inactive | inactive | – | – | –
CCN(CC)CCNc1ccc(CO)c2sc3ccccc3c(=O)c12 | inactive | inactive | inactive | 25.9 µM (active) | – | – | –
CC(C)=CCOc1ccc(/C=C/C(=O)c2ccc(OCC=C(C)C)cc2OCC(=O)O)cc1 | inactive | inactive | inactive | inactive | – | – | –
COc1ccccc1N1CCN(CCCCNC(=O)c2ccc(-c3ccc(C(C)=O)cc3)cc2)CC1 | inactive | inactive | inactive | inactive | – | – | –
COc1ccc(CN(CCN(C)C)c2ncccn2)cc1 | inactive | inactive | inactive | inactive | – | – | –
NC(=O)C1(N2CCCCC2)CCN(CCCC(=O)c2ccc(F)cc2)CC1 | inactive | inactive | inactive | inactive | – | – | –
CN1CCN(c2cc3c(cc2F)c(=O)c(C(=O)O)cn3-c2ccc(F)cc2)CC1 | inactive | inactive | inactive | inactive | – | – | –
CC[C@H](c1ccc(O)cc1)[C@@H](CC)c1ccc(O)cc1 | inactive | inactive | inactive | inactive | – | – | –
Oc1ccccc1C=NCc1ccccc1 | inactive | inactive | inactive | inactive | inactive | – | –
O=C(CN1CCN(Cc2ccc3c(c2)OCO3)CC1)N1c2ccccc2Sc2ccccc21 | inactive | inactive | inactive | inactive | – | – | –
CO[C@H]1C=CO[C@@]2(C)Oc3c(C)c(O)c4c(O)c(c(/C=N/N5CCN(C)CC5)c(O)c4c3C2=O)NC(=O)/C(C)=C\C=C[C@H](C)[C@H](O)[C@@H](C)[C@@H](O)[C@@H](C)[C@H](OC(C)=O)[C@@H]1C | inactive | inactive | inactive | inactive | – | – | –
OCCOCCN1CCN(C2=Nc3ccccc3Sc3ccccc32)CC1 | inactive | inactive | inactive | inactive | inactive | – | –
N/C(=N\N=C\c1ccc(Cl)cc1)N/N=C/c1ccc(Cl)cc1 | inactive | inactive | inactive | inactive | inactive | – | –
CCOC(=O)C(C#N)=C(c1ccccc1)c1ccccc1 | inactive | inactive | inactive | inactive | – | – | –
CCO[C@@H]1O[C@H](C(COCc2ccccc2)OCc2ccccc2)[C@H](OCc2ccccc2)[C@H]1O (some centres not stated) | inactive | inactive | inactive | inactive | – | – | –
CCCCCCCC/C=C\CCCCCCCCN | inactive | inactive | inactive | inactive | inactive | – | –
CC(=O)N[C@@H](CCC(=O)O)C(=O)O | inactive | inactive | inactive | inactive | inactive | – | –
CCNC(=O)NCc1cccc(Cl)c1 | inactive | inactive | inactive | inactive | inactive | – | –

SMILES | Potency [1] | outcome [2] | Potency [3] | Potency [4] | Potency [5] | outcome [6] | outcome [5]
CNCCCCOc1ccccc1Cc1ccccc1 | inactive | inactive | inactive | inactive | – | – | –
Oc1c(Cl)cc(Cl)c(Cl)c1Cc1c(O)c(Cl)cc(Cl)c1Cl | inactive | inactive | 25.1 µM (active) | inactive | 2.06 µM (active) | – | –
CN1CCN(CCC(=O)N2c3ccccc3Sc3ccc(C(F)(F)F)cc32)CC1 | inactive | inactive | inactive | inactive | – | – | –
OC[C@H]1O[C@@H]2O[C@H]3[C@H](O)[C@@H](O)[C@@H](O[C@H]4[C@H](O)[C@@H](O)[C@@H](O[C@H]5[C@H](O)[C@@H](O)[C@@H](O[C@H]6[C@H](O)[C@@H](O)[C@@H](O[C@H]7[C@H](O)[C@@H](O)[C@@H](O[C@H]8[C@H](O)[C@@H](O)[C@@H](O[C@H]1[C@H](O)[C@H]2O)O[C@@H]8CO)O[C@@H]7CO)O[C@@H]6CO)O[C@@H]5CO)O[C@@H]4CO)O[C@@H]3CO | inactive | inactive | inactive | inactive | inactive | – | –
Cc1ccc(O)c([C@H](CCN(C(C)C)C(C)C)c2ccccc2)c1 | inactive | inactive | inactive | inactive | – | – | –
CCCCN=C(N)N=C(N)N | inactive | inactive | inactive | inactive | – | inactive | inactive
Cn1c(=O)c2[nH]c(Br)nc2n(C)c1=O | inactive | inactive | inactive | inactive | inactive | – | –
CCCCNC(=O)NS(=O)(=O)c1ccc(N)cc1 | inactive | inactive | inactive | inactive | inactive | – | –
C=C[C@@]1(C)CC(=O)[C@]2(O)[C@@]3(C)[C@@H](O)CCC(C)(C)[C@@H]3[C@H](O)[C@H](OC(C)=O)[C@@]2(C)O1 | inactive | inactive | inactive | inactive | inactive | – | –
CCOCCn1c(N2CCCN(C)CC2)nc2ccccc21 | inactive | inactive | inactive | inactive | inactive | – | –
CCCCC(CC)COC(=O)/C=C/c1ccc(OC)cc1 (configuration not stated) | inactive | inactive | inactive | inactive | inactive | – | –
NCCNC(=O)c1ccc(Cl)cn1 | inactive | inactive | inactive | inactive | inactive | – | –
CN1CCN(C2=Nc3ccccc3Sc3ccc(Cl)cc32)CC1 | inactive | inactive | inactive | inactive | – | – | –
O=C(NC1CCN(CCc2c[nH]c3ccccc23)CC1)c1ccccc1 | inactive | inactive | inactive | inactive | – | – | –
CC(=O)OCC1=C(C(=O)O)N2C(=O)[C@@H](NC(=O)CSc3ccncc3)[C@H]2SC1 | inactive | inactive | inactive | inactive | inactive | – | –
CCCCc1cc2ccccc2c(OCCN(C)C)n1 | inactive | inactive | inactive | inactive | – | – | –
C[N+]1(CC2COC(c3ccccc3)(C3CCCCC3)O2)CCCCC1 (configuration not stated) | inactive | inactive | inactive | inactive | inactive | – | –
CN(C)CCN1C(=O)c2ccccc2N(C)c2ccccc21 | inactive | inactive | inactive | inactive | inactive | – | –
COc1ccc(C(Cl)=C(c2ccc(OC)cc2)c2ccc(OC)cc2)cc1 | inactive | inactive | inactive | inactive | – | – | –
O=C(N/N=C/c1ccc([N+](=O)[O-])o1)c1ccc(O)cc1 | inactive | inactive | inactive | inactive | – | – | –
c1ccc(-c2nc[nH]c2-c2ccccc2)cc1 | inactive | inactive | inactive | inactive | – | – | –
O=C(Nc1ccc([N+](=O)[O-])cc1)Nc1ccc([N+](=O)[O-])cc1 | inactive | inactive | inactive | inactive | inactive | – | –
